The text below walks through data of PubChem BioAssay.

Active and inactive are the calls of the source.

Assay [1] is described as follows: optical density shifts of acrAB sulA E. coli – strain DRC41, OD650, 48 h, E. coli filamentation inducer project, primary screen (AID 1152).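 Note: E. coli MC1000 strain DRC41 lacking acrAB efflux pump and sulA.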 To be noted: higher = more signal, called active from +8 up or from −8 down.
Assay [2] can be described thus: probe aLefty1 binding on compound microarray – biochemical, small-molecule microarray, 635/667 nm fluorescence, primary screen (AID 1153).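 Note: score merges spot fluorescence with signal-to-noise ratio from the scanned slide images.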 The note with it: higher = more signal.
A short description of assay [3]: plasmodial surface anion channel blockers, osmotic lysis – cell-based, P. falciparum Indochina, OD700, 1 h, primary screen (AID 1154). The note with it: P. falciparum Indochina infected RBC osmotic lysis, higher = more signal, called active from +8 up or from −8 down.
A short description of assay [4]: plasmodial surface anion channel blockers, osmotic lysis – cell-based, P. falciparum Indochina, OD700, 2 h, primary screen (AID 1155).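 Note: lysis reports solute entry through the parasite surface anion channel PSAC.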 The note with it: P. falciparum Indochina infected erythrocytes, higher = more signal, called active from +8 up or from −8 down.
Assay [5] is described as follows: changes in parasitized red cell lysis, either direction – P. falciparum Indochina, OD700, 3 h, PSAC antagonist project, primary screen (AID 1156). To be noted: P. falciparum-infected erythrocytes, osmotic lysis, higher = more signal, called active from +8 up or from −8 down.
The nature of assay [6]: plasmodial surface anion channel blockers, osmotic lysis – cell-based, P. falciparum Indochina, OD700, 18 h, primary screen (AID 1157). To be noted: P. falciparum Indochina infected erythrocytes, osmotic lysis OD700, 18 h; higher = more signal, called active from +8 up or from −8 down.
The nature of assay [7]: S6 kinase pathway phospho-S6 level changes – cell-based, A549, cytoblot, luminescence, serum-stimulated, primary screen (AID 1158).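 Note: serum-stimulated A549 lung adenocarcinoma cells; signal is phosphorylated S6 detected by cytoblot immunostaining with HRP secondary.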 To be noted: 5 h, higher = more signal.
Assay [8] addresses NADPH oxidase 2 (Homo sapiens) (UniProt P04839). Briefly: compounds shifting NOX2 Amplex Red fluorescence – cell-based, HEK293-NOX2, PMA-stimulated, NOX inhibitor project, primary screen (AID 1159). Note: test concentration not given here. To be noted: 45 min, higher = more signal, called active from +8 up or from −8 down.
Assay [9] has as its target NADPH oxidase 4 (Homo sapiens) (UniProt Q9NPH5). Description: compounds shifting NOX4 Amplex Red fluorescence – cell-based, HEK293-NOX4, tetracycline-induced, NOX inhibitor project, primary screen (AID 1160). To be noted: HEK293-NOX4, Amplex Red H2O2 fluorescence, 45 min; higher = more signal, called active from +8 up or from −8 down.
The target in assay [10] is NADPH oxidase 5 (Homo sapiens) (UniProt Q96PH1). Briefly: compounds shifting NOX5 Amplex Red fluorescence – cell-based, HEK293-NOX5, NOX inhibitor project, primary screen (AID 1161). The note with it: HEK293-NOX5, ionomycin, 45 min, higher = more signal.
The nature of assay [11]: compound effects on lung adenocarcinoma cell viability – A549, calcein-AM fluorescence, 48 h, basal, profiling panel (AID 1162). Note: test concentration not given here. To be noted: higher = more signal.
Assay [12] can be described thus: compound effects on differentiated 3T3-L1 adipocyte viability – cell-based, 3T3-L1 adipocytes, calcein-AM fluorescence, 48 h, basal, profiling panel (AID 1163). Note: test concentration not given here. To be noted: 3T3-L1 adipocytes viability, higher = more signal.
Assay [13] is described as follows: compound effects on hepatocellular carcinoma cell viability – HepG2, calcein-AM fluorescence, 48 h, basal, profiling panel (AID 1164). Note: test concentration not given here. The note with it: higher = more signal.
The nature of assay [14]: compound effects on multiple myeloma cell viability – MM1S, calcein-AM fluorescence, 48 h, basal, profiling panel (AID 1165).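 Note: viability of MM1S multiple myeloma cells under basal unstimulated conditions; test concentration not given here.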 The note with it: higher = more signal.
Assay [15] can be described thus: calcein-AM signal in unstimulated myeloma cells – cell-based, calcein-AM fluorescence, 48 h, PK04 Diversity Set, profiling panel (AID 1166).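 Note: cells grown under basal conditions without added stimulus; test concentration not given here.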 The note with it: RPMI8226 myeloma viability, higher = more signal.
A short description of assay [16]: JC-1 mitochondrial signal, unstimulated HepG2 cells – cell-based, JC-1 fluorescence, 24 h, 100 nL compound, profiling panel (AID 1167). Note: test concentration not given here. The note with it: HepG2 mitochondrial potential, higher = more signal.
The nature of assay [17]: JC-1 mitochondrial signal, unstimulated adipocytes – cell-based, JC-1 fluorescence, 3T3-L1 adipocytes, 24 h, 100 nL compound, profiling panel (AID 1168). Note: test concentration not given here. The note with it: JC-1 mitochondrial fluorescence, higher = more signal, called active from +8 up or from −8 down.
A short description of assay [18]: JC-1 mitochondrial signal, unstimulated myeloma cells – cell-based, JC-1 fluorescence, RPMI8226, 24 h, 100 nL compound, profiling panel (AID 1169). Note: test concentration not given here. The note with it: JC-1 mitochondrial potential fluorescence, higher = more signal.
The nature of assay [19]: JC-1 mitochondrial signal, unstimulated MM1S myeloma – cell-based, JC-1 fluorescence, 24 h, 100 nL compound, profiling panel (AID 1170). Note: test concentration not given here. To be noted: MM1S mitochondrial potential, higher = more signal.
Assay [20] is described as follows: resazurin metabolic signal in A549 cells – cell-based, resazurin fluorescence, 24 h, PK04 Diversity Set, profiling panel (AID 1171). Note: test concentration not given here. To be noted: A549 viability, higher = more signal, called active from +8 up or from −8 down.

Chain of NADPH oxidase 2 (Homo sapiens) (P04839 whole entry, looked up): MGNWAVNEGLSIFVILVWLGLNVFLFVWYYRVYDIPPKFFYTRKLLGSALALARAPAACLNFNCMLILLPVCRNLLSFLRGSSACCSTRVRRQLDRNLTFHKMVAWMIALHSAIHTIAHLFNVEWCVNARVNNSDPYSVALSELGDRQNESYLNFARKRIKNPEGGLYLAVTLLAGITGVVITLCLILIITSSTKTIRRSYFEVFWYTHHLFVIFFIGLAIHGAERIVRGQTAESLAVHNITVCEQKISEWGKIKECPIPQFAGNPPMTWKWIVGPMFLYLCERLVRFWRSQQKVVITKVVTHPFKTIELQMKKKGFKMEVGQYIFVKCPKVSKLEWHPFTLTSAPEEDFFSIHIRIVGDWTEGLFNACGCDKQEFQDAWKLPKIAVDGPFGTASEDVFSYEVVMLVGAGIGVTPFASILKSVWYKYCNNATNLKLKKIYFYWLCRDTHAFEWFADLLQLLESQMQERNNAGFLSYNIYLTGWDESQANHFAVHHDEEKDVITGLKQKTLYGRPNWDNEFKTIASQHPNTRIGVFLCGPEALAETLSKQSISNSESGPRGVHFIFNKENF
Chain of NADPH oxidase 5 (Homo sapiens) (Q96PH1 whole entry, looked up): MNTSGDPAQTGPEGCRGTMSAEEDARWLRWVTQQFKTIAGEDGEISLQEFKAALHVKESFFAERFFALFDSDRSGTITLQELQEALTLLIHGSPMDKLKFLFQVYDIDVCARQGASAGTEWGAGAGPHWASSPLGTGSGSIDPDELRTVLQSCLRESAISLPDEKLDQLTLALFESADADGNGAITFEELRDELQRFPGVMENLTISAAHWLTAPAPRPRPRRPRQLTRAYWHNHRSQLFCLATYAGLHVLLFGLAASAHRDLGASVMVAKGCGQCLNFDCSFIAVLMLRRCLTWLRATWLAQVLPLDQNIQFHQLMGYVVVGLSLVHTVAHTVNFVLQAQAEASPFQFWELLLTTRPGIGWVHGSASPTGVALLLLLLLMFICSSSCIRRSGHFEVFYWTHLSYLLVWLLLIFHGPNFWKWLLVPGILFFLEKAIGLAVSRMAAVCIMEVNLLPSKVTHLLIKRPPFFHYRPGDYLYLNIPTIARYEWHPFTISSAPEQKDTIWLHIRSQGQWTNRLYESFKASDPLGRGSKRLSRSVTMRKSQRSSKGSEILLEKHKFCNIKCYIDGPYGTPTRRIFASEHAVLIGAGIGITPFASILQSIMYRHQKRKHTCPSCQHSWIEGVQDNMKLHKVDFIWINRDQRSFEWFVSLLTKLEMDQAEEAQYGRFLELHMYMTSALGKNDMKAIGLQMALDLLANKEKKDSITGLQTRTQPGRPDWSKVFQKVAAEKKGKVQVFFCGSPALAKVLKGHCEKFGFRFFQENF
Chain of NADPH oxidase 4 (Homo sapiens) (Q9NPH5 whole entry, looked up): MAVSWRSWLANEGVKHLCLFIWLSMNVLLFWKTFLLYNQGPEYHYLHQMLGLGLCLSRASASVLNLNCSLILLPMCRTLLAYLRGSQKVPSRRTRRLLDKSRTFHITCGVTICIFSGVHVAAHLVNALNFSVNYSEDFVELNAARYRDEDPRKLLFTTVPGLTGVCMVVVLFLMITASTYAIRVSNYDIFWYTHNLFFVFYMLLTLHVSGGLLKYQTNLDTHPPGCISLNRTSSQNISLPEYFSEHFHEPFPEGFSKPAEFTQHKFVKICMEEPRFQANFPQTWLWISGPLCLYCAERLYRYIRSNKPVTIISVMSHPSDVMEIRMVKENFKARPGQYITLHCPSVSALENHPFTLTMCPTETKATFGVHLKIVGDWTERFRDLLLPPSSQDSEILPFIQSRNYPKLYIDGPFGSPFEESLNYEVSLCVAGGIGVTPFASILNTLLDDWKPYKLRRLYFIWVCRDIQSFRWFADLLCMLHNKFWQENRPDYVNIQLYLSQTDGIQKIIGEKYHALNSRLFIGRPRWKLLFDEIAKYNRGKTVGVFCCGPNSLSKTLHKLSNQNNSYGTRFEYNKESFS

With `CO[C@H]1O[C@H](CO)[C@@H](OC(=O)Nc2ccc(Oc3ccccc3)cc2)[C@H](OC(=O)Nc2ccccc2-c2ccccc2)[C@H]1OC(=O)Nc1ccccc1-c1ccccc1`, the z-score was 1.38 (inactive) in [1]; 2.14 (inactive) in assay [3]; 0.647 (inactive) in assay [4]; 0.55 (inactive) in [5]; -1.37 (inactive) in [6]; -0.151 in assay [7]. Moreover, the z-score was 1.95 (inactive) in [8]; -0.7 (inactive) in assay [9]; 0.176 in [10]; -4.22 in assay [11]; 1.59 in assay [12]; -4.47 in [13]. The z-score in [14] is -3.39; in [15], -4.01; in assay [16] it was -1.37; in [17], 1.64 (inactive); in assay [18], -0.646; in [19], -1.81. Besides, the z-score in assay [20] is -4.85 (inactive). Besides, the composite z-score in assay [2] was 0.371.
As for `CO[C@H]1COC(=O)[C@@H](OCc2ccccc2)C=C[C@H](C)[C@@H](OC)COC(=O)[C@H](OCc2ccccc2)C=C[C@@H]1C`, the z-score in assay [1] is -0.282 (inactive); in assay [3], -0.0125 (inactive); in [4], -0.952 (inactive); in [5] it was -1.35 (inactive); in [6], -1.68 (inactive); in [7], 1.55. Further, the z-score in assay [8] was -0.174 (inactive); in assay [9] it was 0.433 (inactive); in assay [10] it was 0.467; in assay [11] it was 0.665; in assay [12], 1.21; in assay [13], 1.45. The z-score in assay [14] was 0.301; in assay [15], 0.0913; in [16], 1.6; in assay [17], 0.382 (inactive); in assay [18], -0.262; in assay [19], 2.82. In assay [20], the z-score is 1.76 (inactive). For the same compound, the composite z-score in [2] was -0.0966.
For the compound `COc1ccc(C(O)C2C=CC3C(=O)N(C)C(=O)C3N2N2CCCCC2)cc1OCc1ccccc1` (stereo not given), the z-score in assay [1] was -1.54 (inactive); in [3], 2.29 (inactive); in assay [4], 1.53 (inactive); in assay [5] it was 0.42 (inactive); in assay [6], 1.27 (inactive); in [7], -1.16. Besides, the z-score is 0.0637 (inactive) in [8]; -1.56 (inactive) in assay [9]; 1.31 in [10]; 0.138 in assay [11]; -0.393 in assay [12]; -0.888 in [13]. Further, the z-score in assay [14] was -0.25; in assay [15] it was 0.0629; in [16], -1.8; in [17] it was -0.693 (inactive); in [18], -0.813; in [19], 0.536. Further, the z-score in assay [20] was 2.31 (inactive). The same compound gave a composite z-score in assay [2] of 0.11.
On to `Cc1ccc(S[C@]2(C(=O)NCCCN(C)C)CC(=O)N(C3CCCCC3)[C@@H]2c2ccc(CO)cc2I)cc1`, for which the z-score in assay [1] is 1.16 (inactive); in [3], 14 (active); in assay [4] it was 1.35 (inactive); in assay [5], 1.39 (inactive); in assay [6], -1.07 (inactive); in assay [7], 1.72. Moreover, the z-score in assay [8] was -4.81 (inactive); in assay [9], -1.42 (inactive); in assay [10], 0.549; in assay [11], -0.272; in assay [12] it was 1.8; in assay [13] it was -4.31. For the same compound, the z-score in assay [14] is -3.25; in assay [15] it was -3.08; in assay [16], 1.8; in [17] it was 0.794 (inactive); in [18], -0.644; in assay [19], -1.84. For the same compound, the z-score in assay [20] is -0.835 (inactive). The compound also showed a composite z-score in assay [2] of 0.0919.
`COC(=O)Cn1c(C(=O)N2CCCC2)cc2c1C[C@H]1CN(C(=O)c3ccccc3)[C@@](Cc3ccccc3)(C(=O)OC)[C@@H]21`: the z-score in assay [1] was -0.406 (inactive); in assay [3] it was 1.54 (inactive); in [4], 0.104 (inactive); in [5] it was 0.16 (inactive); in [6], 0.469 (inactive); in assay [7], 0.136. Besides, the z-score in assay [8] was 0.489 (inactive); in assay [9] it was 0.217 (inactive); in assay [10], -2.54; in assay [11], -0.162; in [12], 0.0052; in [13], 0.513. Also, the z-score in [14] is 0.875; in assay [15] it was -0.256; in [16] it was 0.876; in assay [17], 0.385 (inactive); in assay [18], -0.0618; in assay [19], -1.25. Moreover, the z-score in [20] is 0.359 (inactive). Further, the composite z-score in [2] was 0.257.
